# A selection: hits, their analogues and other compounds. The true share with any hit is near 8.8%.
# HT1080 IDH1KD tx: qHTS for induction of synthetic lethality in tumor cells producing 2HG: qHTS for the HT-1080-IDH1KD cell line. HT-1080 IDH1 knockdown viability, ATP luminescence, 48 h. Potency, µM (series often up to 46.1 µM), for inactives: at the highest dose activity, negative = toxicity, actives largely listed as cytotoxic. 360,000 tested, 2% active. AID 686971, 2013;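 further: potency means the concentration at half of the fitted maximal effect; 0% = DMSO wells and -100% = cell-free medium wells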
#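 In this qHTS, HT-1080 cells depleted of IDH1 are exposed for 48 h at 37 °C to compound titrations. Toxicity is scored from CellTiter-Glo luminescence, with DMSO as full viability and medium alone as none.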
# HT1080-NT tox: qHTS for induction of synthetic lethality in tumor cells producing 2HG: qHTS for the HT-1080-NT fibrosarcoma cell line; 360,000 tested, 1.6% active; Potency, µM (doses to about 46.1 µM), for inactives: at the highest dose activity, negative = less viability, usual class: cytotoxic; HT-1080-NT fibrosarcoma viability, CellTiter-Glo ATP luminescence, 48 h;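 further: NT is the 2HG producing partner of a matched IDH1 knockdown line; potency means the concentration at half of the fitted maximal effect; 0% = DMSO-treated cells and -100% = media-only wells without cells; nearly all actives have a fitted effect of over 55% in size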
#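 Compounds were tested in concentration-response format on HT-1080-NT cells for 48 hours at 37 degrees C. Cell viability came from CellTiter-Glo luminescence; curves were classified by r2, response magnitude and activity.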
# IL-1B inflam inh: qHTS for Inhibitors of Inflammasome Signaling: IL-1-beta AlphaLISA Primary Screen. THP-1 LPS/ATP IL-1B secretion, AlphaLISA, 16 h; stronger effect = lower value. activity change, % at 57.5 µM. 360,000 tested, 4.7% active. AID 743279, 2014; in the data active means activity change below about -50%; inconclusive means mostly about -30% to -49%
#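 Secreted IL-1B measured by AlphaLISA bead assay after 16 h compound exposure of THP-1 cells; compounds (final up to 57.5 uM) added 1 h before LPS (250 ng/mL) and ATP (1.25 mM) stimulation; lower signal means less secretion.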
# KB-3-1 cytotox: qHTS assay for MDR1-selective chemotherapeutics: Primary screen using the parental adenocarcinoma cell KB-3-1; Potency, µM (highest dose often 46.1 µM), hits mostly cytotoxic; KB-3-1 viability, CellTiter-Glo ATP luminescence, 72 h; AID 1347075, 2019; 400,000 tested, 1.4% active; further: potency means the concentration at half of the fitted maximal effect; nearly all actives have a fitted effect of over 60% in size
#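 72 h, 37 °C compound treatment of KB-3-1 parental cells; CellTiter-Glo added, 10 min, luminescence read. Data corrected against DMSO-only plates and normalized before curve fitting.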
# KB-V1 cytotox: qHTS assay for MDR1-selective chemotherapeutics: Primary screen using the drug-selected MDR subline cells KB-V1; Potency, µM (doses to about 46.1 µM), most hits filed as cytotoxic; KB-V1 MDR cells viability, CellTiter-Glo, 72 h; 400,000 tested, 3.4% active; further: potency means the concentration at half of the fitted maximal effect; nearly all actives have a fitted effect of over 60% in size
#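 Cells of the MDR subline KB-V1 are plated, dosed with compound at multiple concentrations, and incubated 72 h at 37 degrees C; CellTiter-Glo is then added and luminescence read after 10 min.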
# * marks the source's active call; other numbers are inactive results; i = inactive; ? = inconclusive; . = no result given; ! = not active in a repeat. Unless noted, the call rests on the fitted dose curve; in most records, active means well fitted curve in the direction sought with a large enough effect; inconclusive means small, poorly fitted or top-dose-only effect, or another doubt; inactive means no such curve, though single readings can be large; an effect the other way counts as inactive or inconclusive. Unless noted, on the % scale 0 is the no-effect control and ±100 the full control effect.
SMILES,HT1080 IDH1KD tx,HT1080-NT tox,IL-1B inflam inh,KB-3-1 cytotox,KB-V1 cytotox
CCOc1cc(CNCCO)cc(Br)c1OCc1ccc(Cl)cc1,?,?,-16,?,?
COC(=O)c1cc(C)ccc1/C=C1/Cc2c(C)cc(C)cc2C1=O,-21%,5%,-7,i,16µM*
CC(C)(C)c1ccc(-c2noc(CNC(=O)c3ccco3)n2)cc1,-20%,-25%,-15,i,i
Nc1cc(=O)[nH]c(SCc2ccccc2Cl)n1,-1%,-4%,-9,i,i
COc1cc(Cl)c(C)cc1NC(=O)CN1CCN(C(=O)C2CC2)CC1,-29%,-24%,2,i,21µM*
COc1ccc(-c2c(C(C)=O)c(C)nc3sc4c(=N)n(N)cnc4c23)cc1,-4%,-14%,-25,?,18µM*
CN(C)CCCN1c2ccccc2Sc2ccc3ccccc3c21,?,-17%,-102*,?,18µM*
O=C(NNC(=O)c1ccco1)c1cccc([N+](=O)[O-])c1,?,?,0,i,i
COc1ccc(CCN(Cc2nc3ccccc3c(=O)[nH]2)C(=O)c2ccco2)cc1,-5%,-6%,3,i,21µM*
Cc1cc(C)c(C(=O)c2ccc(C(=O)N(C(C)C)C(C)C)cc2)c(C)c1,?,?,-3,?,16µM*
Fc1ccc(-c2nn(-c3ccccc3)cc2CNCc2ccccc2)cc1,23µM*,21µM*,-90*,?,i
Cc1ccc(NC(=O)Nc2ccc3c(c2)OCO3)nc1,-5%,-12%,-21,i,i
COc1ccc(N2CCN(C3CC(=O)N(Cc4ccccc4)C3=O)CC2)cc1 (stereo not drawn),5%,4%,13,i,i
Cn1c(SCc2ccc(F)cc2)nnc1-c1cccs1,-10%,21%,-18,i,16µM*
Cc1ccc(NC(=O)Cn2c(=O)n(Cc3ccco3)c(=O)c3sc4ccccc4c32)c(C)c1,.,.,.,i,i
CCOc1ccc(S(=O)(=O)N2CCCCC2)cc1NC(=O)CN1C(=O)NC(C)(c2ccc(C)cc2)C1=O (stereo not drawn),-28%,-7%,-16,?,i
CCC(c1nnnn1Cc1ccco1)N1CCN(c2cc(Cl)ccc2C)CC1 (stereo not drawn),-25%,-25%,-60*,?,?
Cc1cc(Sc2ccc([N+](=O)[O-])cn2)ccc1Br,3%,-13%,-14,i,i
CCCn1c(SCC(=O)Nc2ccccc2N2CCCCC2)nc2c1c(=O)n(C)c(=O)n2C,-29%,16µM*,-27,i,?
COc1ccc(CNC(=O)CSc2ccsc2[N+](=O)[O-])cc1,0%,-3%,-59*,i,i
Cc1ccc(NC(=O)c2cc(-c3ccccc3)nn2-c2ccccc2)c(Br)c1,14%,22%,-3,?,i
COc1cc([N+](=O)[O-])cc(/C=N/NC(=O)c2ccc(NC(=O)c3ccc(C)cc3)cc2)c1O,?,?,73,5.2µM*,i
Cc1ccc(-n2nnnc2CNC(=O)c2ccc([N+](=O)[O-])o2)cc1C,?,-22%,-102*,15µM*,i
CN(c1ccccc1)S(=O)(=O)c1ccc(C(=O)NNC(=O)c2ccccc2)cc1,-1%,2%,12,i,i
O=C(/C=C/c1cn(CC(O)CN2CCCCC2)c2ccccc12)c1cccs1 (stereo not drawn),?,?,-68*,?,23µM*
SMILES,HT1080 IDH1KD tx,HT1080-NT tox,IL-1B inflam inh,KB-3-1 cytotox,KB-V1 cytotox
CN1CCN(c2oc(-c3ccccc3Cl)nc2S(=O)(=O)c2ccccc2)CC1,6%,4%,-29,i,?
Cc1ccccc1CN1C(=O)c2ccccc2C1c1nnnn1Cc1ccccc1 (stereo not drawn),9%,4%,0,i,?
CNS(=O)(=O)c1ccc(NC(=O)C2c3ccccc3Oc3ccccc32)cc1,-22%,-7%,10,i,i
CCc1c(C)nc2ncnn2c1NCCc1ccc(OC)c(OC)c1,-16%,-6%,15,23µM*,9.2µM*
CC1CN(C(=O)/C=C/c2ccc([N+](=O)[O-])s2)CC(C)O1 (stereo not drawn),?,?,-23,?,8.2µM*
CC(Cc1ccccc1)NC(=O)c1cc([N+](=O)[O-])ccc1Cl (stereo not drawn),-3%,0%,?,i,i
C#CCOCCOCCOCCNc1nc(N2CCN(C(=O)[C@H](CCCCN)n3cc([C@@H](N)CO)nn3)CC2)nc(N2CCN(C(=O)[C@H](CCCCN)n3cc([C@@H](N)CC(C)C)nn3)CC2)n1,-1%,-6%,0,i,i
CN1\C(=C/C=C/C=C/C=[N+](C)C)C(C)(C)c2ccccc21,?,?,-21,?,8.2µM*
Fc1ccc(C(CCNCc2ccccn2)c2ccc(Cl)cc2)cc1 (stereo not drawn),21µM*,18µM*,-90*,i,i
COc1ccc(C(=O)Nc2ccc(S(=O)(=O)N3CCCCC3C)cc2)c(OC)c1OC (stereo not drawn),?,?,-59*,i,i
Cc1ccc(C(=O)OCC(=O)NNC(=O)c2ccc([N+](=O)[O-])cc2)o1,14%,13%,5,i,i
CC(Oc1ccc2ccc(=O)oc2c1)C(=O)NC1CC(C)(C)NC(C)(C)C1 (stereo not drawn),11%,10%,-1,i,i
Cc1cccc(N=c2oc3cc(O)ccc3cc2C(N)=O)c1,?,?,-19,i,?
CC(C)[C@H](NC(=O)N1c2ccccc2NC(=O)[C@@H]1C(C)C)C(=O)N1CCC[C@H]1C(=O)O,7%,-1%,-5,i,i
Cc1occc1C(=O)Nc1ccc2c(c1)OCCO2,-11%,-4%,-5,i,13µM*
COCC(C)n1c(-c2ccc3c(c2)NC(=O)CO3)csc1=Nc1ccc(OC(F)F)cc1 (stereo not drawn),?,21µM*!,-26,9.2µM*!,?
COc1ccccc1Cc1c(-c2ccc(C)cc2)nc2ccc(Cl)cn12,-18%,-20%,-102*,i,?
CCC(=O)Nc1ccc(C(=O)Cn2ncc(Cl)c(Cl)c2=O)cc1,?,0%,-96*,?,?
COc1ccc(C2=NOC(C(=O)NCc3ccc(F)cc3)C2)cc1 (stereo not drawn),?,?,16,7.3µM*,15µM*
CCN(c1ccccc1)S(=O)(=O)c1cc(C(=O)Nc2ccc(F)c(F)c2)ccc1F,?,15µM*,-89*,i,i
COc1ccc(COCC(O)CN2CCC(C(N)=O)CC2)cc1OC (stereo not drawn),6%,7%,17,i,i
Cc1ccc(C(=O)NNC(=O)CCCN2C(=O)/C(=C/c3ccccc3Cl)SC2=S)cc1,3%,2%,-107*,i,i

# From PubChem
